Screening data deposited in PubChem by National Center for Advancing Translational Sciences (NCATS).
Shiga toxin inh: Shiga toxin inhibition; AID 2315; 9.2% of 290,000 active; inhibition, % at 38.7 µM; Vero cells, Shiga toxin protein synthesis inhibition reporter; in the data active = inhibition mostly above about 28%, no sharp cut-off; inactive = mostly below about 43%; also: 0% is about no effect
Vaccinia Venus: vaccinia inhibition (Venus reporter) | Vaccinia virus Venus reporter expression, fluorescence | Potency, µM (series often up to 36.5 µM), for the others: top-dose activity change, negative = inhibition, most hits filed as inhibitors | 0.46% of 330,000 active | AID 720580; calls by dose curve; tested in A549 cells; also: potency is read from the fitted curve at half-maximal effect; % is scaled to controls: 0 for no effect and ±100 for the full control effect; nearly all actives have a fitted effect of over 30% in size
MARV entry inh: Marburg virus entry inhibition. Marburg virus pseudotyped entry inhibition, cell reporter. Potency, µM (highest dose often 37.8 µM), inactives show top-dose activity change, negative = inhibition, hits mostly inhibitors. 1.8% of 300,000 active. AID 540276; calls by dose curve; tested in HEK293 cells; also: potency is read from the fitted curve at half-maximal effect; % is scaled to controls: 0 for no effect and ±100 for the full control effect
VACV mCherry inh: inhibitors of vaccinia virus infection (mCherry reporter signal). Vaccinia virus mCherry reporter infection, fluorescence. Potency, µM (titrated, usually from 36.5 µM), without a hit: at the top dose activity change, negative = inhibition, hits mostly inhibitors. 0.63% of 310,000 active; calls by dose curve; tested in A549 cells; also: potency is read from the fitted curve at half-maximal effect; % is scaled to controls: 0 for no effect and ±100 for the full control effect; nearly all actives have a fitted effect of over 35% in size
LASV entry inh: Lassa virus entry inhibition; Lassa virus pseudotype entry inhibition, cell reporter; Potency, µM (titrated, usually from 37.9 µM), without a hit: at the highest dose activity change, negative = inhibition, most hits filed as inhibitors; 1.2% of 300,000 active; calls by dose curve; tested in HEK293 cells; also: potency is read from the fitted curve at half-maximal effect; % is scaled to controls: 0 for no effect and ±100 for the full control effect; nearly all actives have a fitted effect of over 50% in size
Cycloheximide cs: counter-screen for Shiga toxin inhibitors: cycloheximide protein synthesis inhibition; cell reporter, cycloheximide protein synthesis inhibition counterscreen; max response, %; 12% of 300,000 active; in the data active = max response mostly above about 13%, no sharp cut-off; inactive = mostly below about 14%; also: read at 38.3 µM for the half of the compounds with a filed dose; 0% is about no effect
An asterisk follows results filed as active; i = inactive; ? = inconclusive; . = no result shown; [ ] = another dose, or the depositor's remark. The entries come from a sample that favours hits as a whole.

SMILES | Shiga toxin inh | Vaccinia Venus | MARV entry inh | VACV mCherry inh | LASV entry inh | Cycloheximide cs
Cc1cc(NC(=O)c2ccccc2F)ccc1-c1nc2ccccc2s1 | . | -6.5% | . | -9.0% | -0.3%[46.1 µM] | .
CN(C)Cc1c(O)ccc2occ(C(=O)c3ccccc3)c12 | 65.2* | . | -20.1% | . | -5.8% | 25.5*
CSc1ccc(C(=O)Nc2ccc(-c3nc4ccccc4s3)c(O)c2)cc1 | . | -4.5% | . | 0.9% | -18.6%[46.1 µM] | .
COc1ccccc1CNc1ncnc2c1cnn2-c1ccccc1 | 43.0* | -29.7% | . | i | . | 30.7*
CCSc1nc(NCCN(C)C)c2c3c(sc2n1)COC(C)(CC)C3 (stereo not drawn) | -10.5 | -8.2%[7.34 µM] | ? | -10.0%[7.34 µM] | -28.2% | 29.7*
CCn1c2ccccc2c2cc(CN3CCOc4ccc(C(O)c5cccnc5)cc4C3)ccc21 (stereo not drawn) | . | ? | . | -20.0% | . | .
CCc1nnc(NC(=O)c2ccncc2)s1 | 11.9 | -5.0% | 13.3% | -13.5% | 27.1% | -3.6
O=C(COc1ccc(F)cc1)N(c1ccccn1)C1CCCCC1 | -4.7 | -3.9% | -2.2% | i | 15.2% | 1.2
COP(=O)(OC)C(NC(=O)/C=C/c1ccccc1)C(Cl)(Cl)Cl (stereo not drawn) | 54.7* | -22.1% | 20.0%[46.1 µM] | -14.9% | -8.7% | 21.3
CCN(CCCNC(=O)Cn1ncc2c3ccccc3n(C)c2c1=O)c1cccc(C)c1 | . | 0.6% | -14.4%[46.1 µM] | -7.5% | 23.9%[46.1 µM] | .
CSCCC(NS(=O)(=O)c1ccccc1F)C(=O)Nc1cccc(C)n1 (stereo not drawn) | -2.2 | -16.6% | -1.9% | -5.5% | 7.0% | 0.5
CCOC(=O)C(O)(c1ccc(NC(=S)NC(=O)c2ccc(Cl)cc2Cl)c(C)c1)C(F)(F)F (stereo not drawn) | -3.9 | ? | ? | ? | 10.3µM* | -1.7
O=C1CCC(=O)N1OCCOc1ccc2c(c1)CCC2 | 47.1* | -6.1% | -11.9%[46.1 µM] | . | 2.7% | 24.0*
COc1ccc(CN2CCOc3c(O)cc(-c4cc(C)c5ccc(F)cc5n4)cc3C2)c(O)c1 | . | -9.5% | . | -18.0% | . | .
NC(=O)c1nsc(C(=O)N(CC(=O)NC2CCCCC2)Cc2ccc3c(c2)OCO3)c1N | . | -15.5% | . | -22.8% | . | .
O=c1c2ccccc2nc(SCc2cn3ccsc3n2)n1-c1ccccc1F | 41.4* | ? | ? | ? | ? | 29.6*
COC(=O)C1(C(=O)OC)Cc2conc2[C@@H]1c1ccccc1 | . | . | -10.3%[14.2 µM] | . | . | .
CCN1CCCC1CN(Cc1cc2ccc(C)c(C)c2[nH]c1=O)C(=O)Nc1ccccc1OC (stereo not drawn) | 24.8 | -7.2% | 17.8µM* | . | -0.7% | 7.7
Cc1nnc(N(C)C(=O)c2ccccn2)s1 | -15.6 | -18.6% | 8.6% | i | 15.9% | -3.4
Cc1ccc(C)c2[nH]c(=O)c(C(c3nnnn3Cc3ccco3)N3CCc4ccccc4C3)cc12 (stereo not drawn) | 77.8* | -22.0% | ? | -16.8% | ? | 26.5*
CCc1ccc(C(=O)CCC2CCCCC2=O)cc1 (stereo not drawn) | 95.8* | 0.8% | 17.3% | -0.8% | 9.5% | 36.0*
O=C(Nc1cccc(S(=O)(=O)N2CCCCC2)c1)c1ccc([N+](=O)[O-])o1 | 14.0 | 10µM* | . | 11.2µM* | . | 28.8*
O=C(NN=C1CCCCCCC1)c1ccc2ccccc2n1 | 26.6 | -11.5% | ? | -12.5% | -6.0%[46.1 µM] | 17.3*
O=C(OCc1cn([C@H]2CN(CC3CCCCC3)[C@@H](c3ccc(Cl)cc3)C[C@H]2O)nn1)c1ccccc1 | . | . | 14.1µM* | . | . | .
O=C(Nc1nc2cc3c(cc2s1)OCCO3)c1ccc([N+](=O)[O-])o1 | 45.4* | -29.8% | 14.3%[46.1 µM] | ? | ? | 47.9*
SMILES | Shiga toxin inh | Vaccinia Venus | MARV entry inh | VACV mCherry inh | LASV entry inh | Cycloheximide cs
O=Cc1ccccc1OCCOc1ccccc1C=O | 52.2* | -10.6% | -25.7% | -17.3% | ? | 34.4*
CCCCCN(C(=O)CCC(=O)OCc1ccccc1Cl)c1c(N)n(CCCC)c(=O)[nH]c1=O | -4.0 | -24.4% | ? | ? | -20.0% | 4.6
Cc1ccc(-n2ncc3c(NCc4cccnc4)ncnc32)cc1C | 115.1* | -27.5% | ? | ? | -22.6%[46.1 µM] | 45.2*
O=C(N/N=C/c1cccc2ccccc12)c1ccncc1 | 14.8 | . | . | . | . | 14.3
O=[N+]([O-])c1ccccc1S(=O)(=O)N1CCN(c2nc(-c3cccs3)nc3ccccc23)CC1 | . | -15.0% | . | -16.3% | . | .
COc1ccc2[nH]cc(C=O)c2c1 | 17.7 | . | ? | . | 1.0% | 1.6
O=C(NC(=S)Nc1cccc(F)c1)c1cccc([N+](=O)[O-])c1 | 67.0* | -14.4% | . | i | . | 19.7*
COc1ccc2cc(C(=O)/C=C/c3cc(OC)c(OC)c(OC)c3)ccc2c1 | 11.7 | -13.4% | ? | -17.1% | -29.9%[46.1 µM] | 17.2
COc1ccc(CNC(=O)C2CCN(Cc3nc(-c4ccc(Cl)cc4)oc3C)CC2)cc1 | . | ? | 8.6%[46.1 µM] | ? | 0.6%[46.1 µM] | .
COC(=O)CN1C(=O)S/C(=C/c2cc(C)n(C)c2C)C1=O | 35.4* | . | ? | . | 0.7% | 28.3*
CN(C)c1ccc(/C=C/c2nnnn2-c2ccccc2)cc1 | 108.4* | -13.6% | ? | -23.7% | ? | 60.6*
COCc1nc2ccccc2n1Cc1ccccc1 | 17.3 | -4.6% | 15.5% | -12.0% | 23.8% | 20.3*
Cc1ccc2c(c1)CCCN2C(=O)Nc1ccc2c(c1)OCO2 | 29.7* | ? | 2.9%[46.1 µM] | -5.2% | 2.3% | 46.1*
C#CCOc1ccc(C(=O)N(C)c2ccccc2I)cc1 | 14.7 | . | . | . | . | 20.0
CCOc1ccccc1NC(=O)CSc1nc2ccccc2nc1Cc1ccc(C)cc1 | . | ? | . | -5.5% | 5.0%[46.1 µM] | .
N#Cc1nc(Cc2cccc3ccccc23)oc1NCc1ccco1 | -10.0 | . | -15.2% | . | -19.9% | -3.9
O=C(CNC(=S)NC(=O)c1ccccc1)c1ccccc1 | 43.9* | -21.9% | ? | -16.7% | 9.7% | 22.7*
CCN1C(C(=O)c2ccccc2)=C(OC(=O)COc2ccccc2)c2ccccc2S1(=O)=O | . | -29.6% | 1.9%[46.1 µM] | -29.3% | -4.5%[46.1 µM] | .
CC(C)CN(CCCNC(=O)Cn1ncc2c3ccccc3n(C)c2c1=O)CC(C)C | . | -5.5% | -3.6%[46.1 µM] | -9.6% | 16.6%[46.1 µM] | .
C[N+]1(CC(=O)c2ccc(Oc3ccccc3)cc2)CCOCC1 | . | -6.9% | . | -14.7% | . | .
Cc1cccc(N2C(=O)CC(N(O)c3ccccc3)C2=O)c1 (stereo not drawn) | 59.4 | . | 23.3% | . | 29.5% | 27.9*
CSC(=NS(=O)(=O)c1ccc(N)cc1)NS(=O)(=O)c1cccs1 | . | 14.0% | 8.9%[46.1 µM] | -6.6% | -24.3%[46.1 µM] | .
Cc1sc(NC(=O)C2C3CCC(O3)C2C(=O)O)nc1-c1ccc(CC(C)C)cc1 (stereo not drawn) | 80.1* | ? | ? | ? | 1.8% | 41.7*
CC1=CC(C)(C)n2c(O)c(N=NC(N)=S)c3c(C)ccc1c32 | -12.8 | ? | -2.7% | 1.26µM* | -7.3% | -0.5
CCCCCCN1C[C@H](n2cc(C3CC3)nn2)[C@@H](O)C[C@@H]1c1ccc(C)cc1 | . | ? | . | -27.7% | . | .
CNc1cc(-n2nc(C)cc2-c2ccccc2)ncn1 | -6.7 | -8.3% | 6.3%[46.1 µM] | -6.0% | -20.3% | 1.6
COC(=O)N1C/C=C\C(c2ccc(OC)cc2)N(Cc2ccc(F)cc2)C(=O)C1 (stereo not drawn) | -10.7 | -22.2% | . | -19.4% | . | 0.4
O=C1CCC(=O)N1OCCCOc1ccc2c(c1)CCC2 | 0.5 | -6.8% | 0.3% | . | -5.0% | 10.1*
O=C1C2CCCN2C(c2ccccc2)N1c1ccc(F)cc1 (stereo not drawn) | 6.8 | -2.8% | 1.0% | -12.9% | . | -2.7
